Hits are enriched below; roughly 1.1% of the tested compounds scored in any of these assays.
NR2F2 inh: NR2F2 (human) inhibition, primary screen | P24468 | HEK293T NGFI-A luciferase reporter, luminescence | inhibition, % at 8.6 µM | 370,000 tested, 0.7% active | AID 686940;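 active = inhibition above a per-plate cutoff, mean inhibition of test wells between control levels plus 3 SD, cut at about 38% in these data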;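 note: cells cotransfected with COUP-TFII expression vector driving the NGFI-A reporter; 0% = median of COUP-TF2 test wells and 100% = reporter-only cells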
SRC3 inh: inhibitors of human steroid receptor coactivator 3 (SRC3); HEK293 GAL4-SRC3 luciferase reporter, luminescence; AID 588352; Q9Y6Q9; 360,000 tested, 0.17% active; inhibition, % at 3.6 µM;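 active = inhibition above a per-campaign cutoff, the mean of all compounds plus 3 SD, cut at about 60% in these data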;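 note: 0% = DMSO-treated cells and 100% = gossypol-treated cells at 36 µM; higher means less SRC3-driven luciferase light from the GAL4 reporter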
Target sequence (Q9Y6Q9 whole entry, looked up, the tested form may be a part): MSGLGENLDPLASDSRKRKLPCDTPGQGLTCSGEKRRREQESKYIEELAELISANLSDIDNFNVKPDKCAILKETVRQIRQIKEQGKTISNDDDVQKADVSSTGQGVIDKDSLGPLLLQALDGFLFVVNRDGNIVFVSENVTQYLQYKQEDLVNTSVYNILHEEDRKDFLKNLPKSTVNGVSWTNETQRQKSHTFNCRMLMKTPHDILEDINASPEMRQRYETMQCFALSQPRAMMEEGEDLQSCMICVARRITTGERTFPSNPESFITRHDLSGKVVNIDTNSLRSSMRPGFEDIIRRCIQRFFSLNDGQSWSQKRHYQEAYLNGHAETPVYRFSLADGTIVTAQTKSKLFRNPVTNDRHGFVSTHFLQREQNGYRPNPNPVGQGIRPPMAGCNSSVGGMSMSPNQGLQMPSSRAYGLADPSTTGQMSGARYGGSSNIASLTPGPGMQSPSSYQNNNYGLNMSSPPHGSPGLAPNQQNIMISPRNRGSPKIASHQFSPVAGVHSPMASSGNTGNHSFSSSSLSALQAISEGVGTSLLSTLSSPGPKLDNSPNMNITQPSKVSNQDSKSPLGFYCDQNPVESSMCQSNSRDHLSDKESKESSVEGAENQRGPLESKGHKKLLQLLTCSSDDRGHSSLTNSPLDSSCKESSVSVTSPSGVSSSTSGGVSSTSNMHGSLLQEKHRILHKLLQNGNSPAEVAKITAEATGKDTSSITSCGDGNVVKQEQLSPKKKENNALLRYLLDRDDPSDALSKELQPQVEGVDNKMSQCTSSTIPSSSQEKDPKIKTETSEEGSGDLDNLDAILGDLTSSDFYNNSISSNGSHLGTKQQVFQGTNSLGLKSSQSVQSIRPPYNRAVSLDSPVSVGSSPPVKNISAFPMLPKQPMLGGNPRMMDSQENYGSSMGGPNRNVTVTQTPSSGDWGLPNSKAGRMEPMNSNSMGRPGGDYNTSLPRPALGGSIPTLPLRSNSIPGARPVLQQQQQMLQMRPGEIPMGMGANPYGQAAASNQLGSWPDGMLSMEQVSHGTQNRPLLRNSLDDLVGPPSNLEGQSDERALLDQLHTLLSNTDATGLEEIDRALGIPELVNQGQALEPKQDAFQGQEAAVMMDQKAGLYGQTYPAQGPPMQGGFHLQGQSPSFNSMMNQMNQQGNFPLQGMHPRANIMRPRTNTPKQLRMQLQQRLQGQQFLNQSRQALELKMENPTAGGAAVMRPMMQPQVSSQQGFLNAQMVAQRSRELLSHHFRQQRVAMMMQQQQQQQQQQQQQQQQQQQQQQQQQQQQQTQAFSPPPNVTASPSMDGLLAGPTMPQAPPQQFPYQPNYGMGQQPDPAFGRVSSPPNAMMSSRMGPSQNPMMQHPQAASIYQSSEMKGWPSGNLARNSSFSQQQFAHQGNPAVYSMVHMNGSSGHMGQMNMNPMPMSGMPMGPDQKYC
GalR3 antagonist: antagonists of human GalR3 | O60755 | HEK293 GalR3-CNG cAMP membrane potential fluorescence; galR3 body fused to GalR1 C-terminus | inhibition, % at 3 µM | 360,000 tested, 0.44% active | AID 651719;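 active = inhibition above the screen-wide average plus 3 SD, cut at about 13% in these data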;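 note: forskolin and galanin both at EC90 stimulate the cells; cAMP rise reported by CNG channel membrane potential dye signal; 0% = forskolin plus galanin with DMSO and 100% = forskolin alone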
LRH-1 inv ag: NR5A2 inverse agonism in reporter assay; inhibition, % at 3.6 µM; 360,000 tested, 0.13% active; O00482; HEK293T StAR-luciferase reporter, LRH-1 transfected, 24 h;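 active = inhibition above the mean inhibition of all tested compounds plus 3 SD, cut at about 73% in these data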;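 note: 0% = DMSO wells and 100% = reporter-only cells lacking LRH-1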
SRC1 inh: inhibitors of human steroid receptor coactivator 1 (SRC1); Q15788; HEK293 GAL4-SRC1 luciferase reporter, luminescence; inhibition, % at 3.6 µM; 360,000 tested, 0.12% active;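 active = inhibition above the campaign mean plus 3 SD, with each screening campaign given its own cutoff, cut at about 60% in these data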;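 note: 0% = DMSO treated cells and 100% = gossypol at 36 µM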
NCOA2 inhibitor: human SRC2 (NCOA2) inhibition; 370,000 tested, 0.17% active; HEK293 GAL4-SRC2 luciferase reporter, luminescence; inhibition, % at 9 µM; AID 651957;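 active = inhibition above the mean inhibition of all tested compounds plus 3 SD, set per campaign, cut at about 52% in these data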;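 note: 0% = DMSO treated cells and 100% = cells given Gossypol at 36 µM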
GalR3 antag conf: confirmation of human galanin receptor 3 antagonists | 1,600 tested, 59% active | shares compounds with GalR3 antagonist | HEK293 GalR3 CNG cAMP biosensor, membrane potential fluorescence; galR3 fused to GalR1 carboxy tail; challenged with forskolin and galanin at EC90 | inhibition, % at 3 µM;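 active = inhibition above the primary screen's cutoff, the mean inhibition of all screened compounds plus 3 SD, cut at about 13% in these data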;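 note: 0% = forskolin plus galanin and 100% = forskolin alone with DMSO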
CNG parental: counter-screen for GalR3 antagonists: nonspecific agonists in parental HEK-CNG cells; shares compounds with GalR3 antagonist; HEK293-CNG parental cells, cAMP membrane potential fluorescence; normalised: DMSO wells 0%, forskolin wells 100%; activation, % at 3 µM; 1,600 tested, 10% active; AID 652268; in the data active = activation above about 1.3%
An asterisk follows results filed as active; / = no result shown.

SMILES	NR2F2 inh	SRC3 inh	GalR3 antagonist	LRH-1 inv ag	SRC1 inh	NCOA2 inhibitor	GalR3 antag conf	CNG parental
O=C(O)c1ccc(O)c(O)c1	-8	19	13*	-21	-4	14	4	0
COCCCNC(=O)CSc1nnc(-c2cccnc2)n1C1CCCCC1	2	/	/	/	/	-24	/	/
CN(C)S(=O)(=O)c1ccc(Cl)c(C(=O)NCCNC(=O)c2cc(S(=O)(=O)N(C)C)ccc2Cl)c1	-5	19	13*	-13	6	7	8	0
COc1ccc(NC(=O)CCCOc2ccc(C)cc2)cc1S(=O)(=O)N1CCCCC1	2	2	-2	17	-1	30	/	/
CN(Cc1ccc2c(c1)CCCN2C)C(=O)[C@H]1O[C@@H](n2cnc3c(N)ncnc32)[C@H](O)[C@@H]1O	-16	-14	42*	12	-35	-20	85*	0
CCC(C)c1ccc(NC(=O)COC(=O)c2nc3nccc(C)n3n2)cc1 (stereo unspecified)	-13	13	15*	-17	-9	-14	14*	0
COc1ccc(C(=O)c2c(C(F)(F)F)oc3c2C(=O)c2ccccc2C3=O)cc1OC	43*	32	-3	2	9	13	/	/
CCOC(=O)c1c(C)c2c(n1C)CCC/C2=N\O	-33	-8	66*	-14	-12	6	32*	0
CN(C)C(=O)c1ccc(NC(=O)c2cccc(S(=O)(=O)N3CCCCCC3)c2)cc1	6	-13	-6	-22	-5	-13	/	/
Cc1ccc(NC(=O)CSc2ncnc3ccccc23)cc1S(=O)(=O)N1CCCCCC1	37	20	96*	7	-1	34	108*	-2
CCN(CC)c1ccc(C2=NNC(=O)CC2C)cc1[N+](=O)[O-] (stereo unspecified)	-31	2	52*	41	0	3	65*	0
CC(C)(O)C#Cc1ccc(C(=O)N2CCN(c3ccccc3)CC2)cc1	9	20	-7	10	-3	-11	/	/
CCC[C@H]1[C@@H](NC(=O)c2cccc(N(C)C)c2)CC[C@@]23CCCN2C(=O)CCC[C@@H]13	-3	/	/	/	/	/	/	/
CCC(=O)OCCNc1cc(Sc2nc3ccccc3[nH]2)c2nonc2c1[N+](=O)[O-]	8	18	35*	2	9	-1	32*	0
CCC(=O)Nc1nc(-c2ccc3c(c2)CC(C)N3S(C)(=O)=O)cs1 (stereo unspecified)	0	-36	-7	-17	-29	-2	/	/
Cc1ccc(/C=C2\CCOC2=O)cc1	-9	-33	-9	-23	-57	-45	/	/
CCOC(=O)/C(=C/C=C1\Sc2cc(C)c(C)cc2N1CC)C(C)=O	21	12	-1	-4	3	23	/	/
COc1ccc(C(=O)NCC(=O)OCC(=O)c2ccc3c(c2)NC(=O)CO3)cc1OC	5	0	72*	9	8	-8	-2	0
CC(C)c1csc(CN2CCC(CO)(Cc3cccc(F)c3)CC2)n1	16	17	13*	15	-5	12	-2	0
COC(=O)[C@]12C[C@H](CC(=O)NCc3ccc(OC)c(OC)c3)C(=O)N(Cc3cccc4ccccc34)C1=C[C@H](C(C)(C)C)O[C@@H]2C	1	/	/	/	/	10	/	/
COc1cccc(-c2ccc(-c3noc(-c4cccs4)n3)c(OC)n2)c1	-4	-4	15*	16	-5	-9	13*	1
O=C(O)C1CCCCC1C(=O)Nc1ccc2c(c1)OCCO2 (stereo unspecified)	26	49	-4	63	43	55*	/	/
